High-throughput results from PubChem.
VACV mCherry inh – vaccinia inhibition (mCherry reporter); Vaccinia virus mCherry reporter infection, fluorescence; Potency, µM (highest dose often 36.5 µM), actives largely listed as inhibitors; hit rate 0.63% among 310,000; calls by dose curve; tested in A549 cells; note: nearly all actives have a fitted effect of over 35% in size
HCMV inh – human cytomegalovirus inhibition | HFF cells, HCMV-luciferase reporter, 72 h; stronger effect = lower value | activity change, negative = inhibition, % at 57.5 µM | hit rate 4.5% among 410,000 | AID 1259415; in the data active = activity change below about -60%; inconclusive = no clear call, values can overlap the other calls; inactive = above about -39%
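Luciferase read-out from HCMV-luciferase-infected HFFs (MOI 1 PFU/cell) 72 h post infection at 37C; compounds added after 16 h cell attachment; activity normalized between buffer-only basal and Salinomycin (10uM) inhibitor controls.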
HCV inh – blocks hepatitis C virus; Huh7.5.1 HCVcc-Cre infection, luciferase reporter, 44 h; Potency, µM (titrated, usually from 41.8 µM), usual class: inhibitors; hit rate 3.4% among 340,000; AID 651820; active = well fitted inhibition curve with a large enough effect; inconclusive = small, poorly fitted or top-dose-only effect, or another doubt; inactive = no such curve, though single readings can be large or run the other way
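A cell-based infection assay in which seeded cells (1,000 per well) receive test compound after 4 h, are inoculated with HCVcc-Cre at approximately 0.5 moi, and are incubated 44 h before luminescence detection.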
LASV entry inh – blocks Lassa virus binding to or entry into cells; Lassa virus pseudotype entry inhibition, cell reporter; Potency, µM (top dose mostly 37.9 µM), hits mostly inhibitors; hit rate 1.2% among 300,000; AID 540256; calls by dose curve; tested in HEK293 cells; note: nearly all actives have a fitted effect of over 50% in size
MARV entry inh – inhibitors of Marburg virus binding or cell entry; Potency, µM (titrated, usually from 37.8 µM), hits mostly inhibitors; Marburg virus pseudotyped entry inhibition, cell reporter; AID 540276; hit rate 1.8% among 300,000; calls by dose curve; tested in HEK293 cells
Vaccinia Venus – vaccinia inhibition (Venus reporter). Vaccinia virus Venus reporter expression, fluorescence. Potency, µM (series often up to 36.5 µM), hits mostly inhibitors. hit rate 0.46% among 330,000; calls by dose curve; tested in A549 cells; note: nearly all actives have a fitted effect of over 30% in size
A number is an active result; - = inactive; ? = inconclusive; . = no result given. Only some compounds are listed: those with a hit (about 7.8% of all), similar ones and a draw of the others.

SMILES	VACV mCherry inh	HCMV inh	HCV inh	LASV entry inh	MARV entry inh	Vaccinia Venus
CN(/N=C\c1ccc(O)c(O)c1)c1nc(-c2ccccc2)cc(-c2ccccc2)n1	?	-	11µM	?	?	?
Cc1ccc(CNS(=O)(=O)c2ccc3c(c2)n(C)c(=O)n3C)cc1	-	-66	?	?	?	-
CCOc1ncnc2c1[nH]c1ccccc12	?	-	10µM	-	?	-
CCn1cc(S(=O)(=O)c2cccc(C)c2)c(=O)c2cc(F)c(N3CCCC(C)C3)cc21 (stereo not given)	-	-	.	-	.	-
Cn1c(CSCc2ccc(F)cc2)nnc1SCC(=O)N1CCN(c2ccccc2)CC1	.	-68.5	?	?	?	?
CCN(CC)CCCNC(=S)N1CCN(c2nc(-c3ccc(F)cc3)cs2)CC1	-	-97	4µM	?	10µM	?
COc1cc(OC)c(C(=O)NCc2nc(-c3ccccc3)no2)cc1OC	-	?	.	?	?	-
C=CCNc1nc2c(c(=O)n(C)c(=O)n2C)n1CCCCCC	.	-96	?	-	?	.
CCOc1cccc2cc(C(=O)NCc3ccccc3)c(=N)oc12	.	.	-	.	.	.
CCOC(=O)c1c(NC(C)=O)sc2c1CCN(Cc1ccccc1)C2	?	-	?	.	.	-
CC(=O)N1CCN(c2ccc(NC(=O)COc3ccc(Cl)cc3Cl)cc2)CC1	.	-64	?	-	-	.
COc1ccc(-c2noc(CSc3nnc(-c4ccncc4)n3-c3ccc(OC)cc3)n2)cc1	-	-	.	-	-	-
CCN(CC)CC(=O)Nc1ccc(Oc2ccc(NC(=O)CN(CC)CC)cc2)cc1	-	-	?	-	4µM	-
COc1cc(/C=N/NC(=O)c2ccccc2Cl)ccc1Oc1ccc([N+](=O)[O-])cn1	.	?	11µM	.	.	.
Cc1ccc(Nc2ncc(C(=O)NCCCN3CCN(C)CC3)c3ccccc23)cc1Cl	-	-	10µM	?	?	-
Cc1cc2oc(=O)cc(CSc3nnc(-c4cccs4)o3)c2cc1C(C)C	-	-	10µM	?	?	-
CCOC1(OCC)C(c2ccc(N)cc2)C(C#N)(C#N)C1(OCC)OCC (stereo not given)	.	-	-	-	?	.
O=[N+]([O-])c1cc(-c2nc(-c3cccnc3)no2)ccc1NCc1ccccc1	-	-	.	-	?	-
COc1cc(C(=O)Oc2ccccc2/C=N/NC(=O)c2ccc(C)c(Cl)c2)cc(OC)c1OC	5µM	-104	?	?	?	?
CC(C)(C)c1ccc(C(=O)N2CCN(c3nc4ccccc4o3)CC2)cc1	-	-	10µM	.	.	-
Cc1cc(C)n(-c2nc(NCC(C)O)c3c4c(sc3n2)CCCC4)n1 (stereo not given)	.	-	5.6µM	?	?	-
COc1ccccc1NC(=O)Nc1ccc(-n2ccc(C(F)(F)F)n2)cc1	-	-	5.6µM	?	?	-
COc1ccc(OCC(=O)NCC2(N3CCN(C)CC3)CCCCC2)cc1	-	-	.	-	-	-
O=C(Nc1ccccc1F)c1cnn2c1NC(=C1CC1)C=C2C(F)F	-	.	.	.	.	-
Cc1ccc(-c2[nH]c3ccccc3c2SCCNC(=O)c2ccc(S(=O)(=O)N(C)C)cc2)cc1	-	-	.	?	?	-
SMILES	VACV mCherry inh	HCMV inh	HCV inh	LASV entry inh	MARV entry inh	Vaccinia Venus
CCc1cccc(CC)c1NC(=O)Cn1nnc2sc3c(c2c1=O)CCCC3	-	-	.	-	-	-
CCOc1ccccc1N(CC(=O)Nc1ccc(OC)c(OC)c1)S(=O)(=O)c1ccccc1	.	-	-	.	.	.
CCOC(=O)N1CCN(C(=O)COC(=O)c2ccc(N(C)C)cc2)CC1	-	-	-	2.5µM	-	-
O=C(Nc1cccc(C(=O)OCc2cc(=O)n3nc(C4CC4)sc3n2)c1)c1cccc(F)c1	-	-	.	-	.	-
CCOCCCNC(=O)C(NC(=O)C1CCC(C)CC1)C(C)C (stereo not given)	-	-	.	-	-	-
O=[N+]([O-])c1cccc(/C=N/Nc2cc(N3CCOCC3)ncn2)c1	.	-	-	.	.	.
O=C(N/N=C1\CC(c2ccccc2)Oc2ccccc21)c1ccc(O)cc1 (stereo not given)	?	?	-	?	-	-
CNC(=O)c1cc(S(=O)(=O)NCc2ccncc2)ccc1OC	.	?	-	.	.	.
